Assay outcomes: PubChem, University of Kansas High Throughput Screening Laboratory
mHTT CaM bind – inhibitors of human mutant huntingtin-calmodulin interaction; P42858; AlphaScreen His-mHTT/GST-CaM binding, luminescence; inhibition, % at 15 µM; hit rate 3.6% among 190,000; AID 1671202
Pf apPOL inh – Pf-apPOL DNA polymerase inhibition. Recombinant Pf-apPOL, molecular beacon fluorescence, 1.5 h. inhibition, % at 10 µM. AID 1794808. hit rate 0.25% among 210,000
Numbers stand for hits; 0 = inactive; - = no result shown. Most compounds without a hit are left out; they make up all but 3.5% or so of the library. No stated cut-off is given here; in the data, active means inhibition above about 50%; inactive means the rest.

SMILES	mHTT CaM bind	Pf apPOL inh
Cn1nc(C(=O)NCc2ccc(Cl)cc2)c2c1CCN(C(=O)c1ccco1)C2	0	0
Cc1[nH]c2ccccc2c1C(Nc1nccs1)c1ccc2c(c1)OCO2 (stereo unspecified)	83	0
CC(C)=CCCC(C)CN1CCN(c2ccccc2F)CC1 (stereo unspecified)	0	0
COc1ccc(OC)c(S(=O)(=O)N2CCCC(C)(C(=O)NCc3ccccc3)C2)c1 (stereo unspecified)	0	0
COc1ccc(C(=O)Nc2ccc(N(C)C)cc2)cc1[N+](=O)[O-]	58.5	0
Cc1cc(Br)c(NC(=O)c2ccc(Cl)cc2)cc1C	0	0
Cc1ccc(Nc2cc(N3CCC(C(=O)NCC4CCCO4)CC3)ncn2)cc1 (stereo unspecified)	0	0
Cc1[nH]c2ccccc2c1C(C[N+](=O)[O-])c1ccc2c(c1)OCO2 (stereo unspecified)	75	0
CC(=O)NC1=NN(C(C)=O)C(C)(c2ccc(-c3ccccc3)cc2)S1 (stereo unspecified)	51	0
COc1ccc(N2C(=O)CC(C3CCCC=C3N3CCCCC3)C2=O)cc1 (stereo unspecified)	0	0
CCOc1cc(C=Nc2c(C)n(C)n(-c3ccccc3)c2=O)ccc1O	0	0
Fc1ccc(N2CCN(c3nnc(SCc4cccnc4)s3)CC2)cc1	0	0
O=C1C(=Cc2ccccc2F)Oc2cc(O)ccc21	0	0
CC(C)NC(=O)N1CCCC(c2cccc(C(=O)N3CCC(N4CCCCC4)CC3)c2)C1 (stereo unspecified)	0	0
O=C(NCCn1nc(-c2ccco2)ccc1=O)c1cccc(-n2cnnn2)c1	0	0
CC(C)[C@H]1COCCS(=O)(=O)N1Cc1ccccc1-c1cccc2c1oc1ccccc12	53	0
Cc1cccc(CN2CCCn3nc(C(=O)NCc4ccccc4)cc3C2=O)c1	0	0
O=c1c(-c2ccc(Br)cc2)coc2cc(O)cc(O)c12	52	0
O=C1NC(=Nc2ccc(F)cc2)S/C1=C/c1cccs1	0	0
Cc1ccc(CNC(=O)C2c3ccccc3CC(=O)N2C(C)C)cc1 (stereo unspecified)	0	0
COc1cccc(C(=O)Nc2c3c(nn2-c2ccccc2C)CSC3)c1	0	0
c1ccc(-c2nc(-c3ccc4c(c3)ncn4CCN3CCCCC3)no2)cc1	0	0
CCC(=O)N1CCc2sc(C(=O)N3CCN(c4cc(C)ccc4C)CC3)cc2C1	65.7	0
CCOc1ccc(NC(=O)c2cc(C)n3nccc3n2)cc1	0	0
COCCN=C1Nc2ccccc2NC12CCCN(C(=O)Nc1ccc(OC)cc1C)C2 (stereo unspecified)	70	0
SMILES	mHTT CaM bind	Pf apPOL inh
Cn1c(Cl)cnc1C1CC(=O)c2cc(Cl)ccc2O1 (stereo unspecified)	0	0
CCN1CCn2cc(C(=O)NCc3ccc(F)cc3)nc2C1	0	0
O=C(NCc1ccncc1)C1CN(C(=O)c2cccs2)CC12CCCCC2 (stereo unspecified)	0	0
CCOc1cccc2c1OC(c1cc(OC)c(OC)c(OC)c1)N1N=C(c3ccco3)CC21 (stereo unspecified)	0	0
O=C(CCc1ccccc1)NC(c1cccs1)c1ccc2cccnc2c1O (stereo unspecified)	0	0
COc1ccc(-c2cc(-c3cc(C)ccc3O)[nH]n2)cc1	70.2	0
CC(C)CC1C(=O)N(Cc2cn(CCC3OCCCO3)nn2)CCS(=O)(=O)N1Cc1ccc(-c2ccncc2)cc1 (stereo unspecified)	0	0
COc1cc2c(cc1OC)C(COc1cccc(C(F)(F)F)c1)N(C(=O)c1ccco1)CC2 (stereo unspecified)	100	0
CC1=NN(C(=O)c2cccc(Cl)c2)C(O)(c2ccc(Cl)cc2)C1 (stereo unspecified)	54	0
O=[N+]([O-])c1ccc(S(=O)(=O)N2CCSC2c2ccccc2)cc1 (stereo unspecified)	0	0
CC(C)NC(=O)C1COC2(CCCCC2)N1C(=O)c1ccc(C(F)(F)F)cc1 (stereo unspecified)	0	0
CCc1ccc(/C=C2\C(=O)Nc3ccc(Br)cc32)cc1	74.0	0
O=C(CSc1n[nH]c(-c2ccccc2)n1)Nc1ccccc1[N+](=O)[O-]	0	0
CSc1nc(C)cc(C)c1CNC(=O)c1cccc([N+](=O)[O-])c1C	0	0
CN(C)c1ccc(-c2nc3ccc(N)cc3[nH]2)cc1	56	0
COc1cccc(C2CC(c3ccc(C)cc3)Nc3ncnn32)c1OC (stereo unspecified)	0	0
COc1cc2c(cc1OC)CN(Cc1ccc(Cl)c(Cl)c1)CC2	55	0
Cc1ccc(N2CCC(NC(=O)c3ccc(C)s3)C2=O)cc1 (stereo unspecified)	0	0
CC(C)(C)N1COc2ccc3c4c(oc3c2C1)C(=O)c1ccccc1C4=O	0	0
COc1ccccc1NC1OC(=O)c2ccccc21 (stereo unspecified)	0	0
COc1cccc(/C=C2/SC(=Nc3cc(C)cc(C)c3)NC2=O)c1O	52	0
CCOCCCNC(=O)CN1C(=O)/C(=C/c2ccc(C(F)(F)F)cc2)Sc2ccccc21	0	0
Cc1nc2c(C(=O)NCCc3ccccc3)cnn2c(C)c1Cc1ccc(F)cc1	80	0
O=C(CN1C(=O)C(c2ccccc2)=NC12CCCCCC2)Nc1ccc(Cl)cc1	100	0
COc1ccc(N=C2C(=O)Nc3ccc(C)c(Br)c32)cc1	64	0
SMILES	mHTT CaM bind	Pf apPOL inh
Cc1ccc(NC(=O)Cn2nc3c(cc2=O)CC(C)CC3)cc1 (stereo unspecified)	0	0
COc1ccc(C=C2Oc3c(ccc(O)c3CN3CCCCC3C)C2=O)c(OC)c1OC (stereo unspecified)	0	0
O=C(c1ccccc1)N1CCCC(c2ccnc(Nc3cccc(F)c3)n2)C1 (stereo unspecified)	72	0
Cc1cccc(NC(=O)CN2CCCCC2c2nc(-c3ccc(F)cc3)no2)c1 (stereo unspecified)	0	0
Nc1c(Br)cc(Cl)c2c1C(=O)c1ccccc1C2=O	0	0
COc1ccc2[nH]cc(CCN3CC(C(=O)Nc4cc(F)cc(F)c4)CC3=O)c2c1 (stereo unspecified)	0	0
CCN1c2cc(F)ccc2C(=O)NC12CCN(C(=O)c1cccc(F)c1)CC2	0	0
COc1ccc(CN2CCc3nc(N4CCN(c5cccc(OC)c5)CC4)ncc3C2)cc1	74	0
Cc1ccc(CNC(=O)Cn2cnc3c(-c4ccccc4)csc3c2=O)cc1	0	0
Cc1ccc2nc(/C(C#N)=C/c3cccc(O)c3)[nH]c2c1	70	0
CC(C)Sc1ccc(CC(=O)N2CCC(c3nnc(C(C)C)o3)CC2)cc1	0	0
CC(C)CC1C(C#N)=C(N)OC2=C1C(=O)CC(C)(C)C2 (stereo unspecified)	0	0
COc1ccccc1C1N(c2cc(Cl)ccc2OC)C(=O)C2CCCN21 (stereo unspecified)	0	0
COc1ccccc1NC(=O)C1=C(C)NC(SC)=C(C#N)C1c1ccccc1Cl (stereo unspecified)	0	0
CC(C)[C@H]1COCCS(=O)(=O)N1Cc1ccc(Cl)cc1	0	0
Cc1ccc2c(c1)C(N1CCCN(S(C)(=O)=O)CC1)=Nc1ccccc1O2	0	0
COc1ccc(/C=C(\NC(=O)c2ccco2)C(=O)Nc2cccc(O)c2)cc1	0	0
CCOc1ccc(C2C(=O)N(C3CCCCC3)CC(=O)N2Cc2ccccc2Cl)cc1OC (stereo unspecified)	58	0
NS(=O)(=O)c1ccc(Nc2nc(-c3ccc(Cl)c(Cl)c3)cs2)cc1	100	0
O=C(Cn1nc2c(SCc3ccccc3)nccn2c1=O)NC1CCCC1	0	0
Cc1ccc(-c2nc(N3CCC(C(N)=O)(N4CCCCC4)CC3)c3ccccc3n2)cc1	53	0
COCCNC(=O)C1CCN(Cc2cc3ccccc3n2Cc2ccccc2C)CC1	60	0
